This excerpt belongs to a sample that is enriched for the strongest signals.

CHI3L1 (Homo sapiens), P36222, sequence (P36222 whole entry): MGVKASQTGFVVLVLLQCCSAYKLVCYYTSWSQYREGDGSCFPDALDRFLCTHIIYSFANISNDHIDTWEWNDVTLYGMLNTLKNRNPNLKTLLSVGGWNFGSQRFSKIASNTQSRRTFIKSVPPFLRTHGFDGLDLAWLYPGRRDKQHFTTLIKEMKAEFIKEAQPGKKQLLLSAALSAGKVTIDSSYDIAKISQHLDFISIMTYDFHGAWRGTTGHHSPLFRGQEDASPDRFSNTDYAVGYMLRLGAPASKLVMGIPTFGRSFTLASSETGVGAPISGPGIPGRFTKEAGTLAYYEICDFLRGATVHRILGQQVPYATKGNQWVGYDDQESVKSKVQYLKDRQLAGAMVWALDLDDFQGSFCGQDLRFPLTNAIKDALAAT
6RG (Lolium perenne), sequence (chain, as listed by the source): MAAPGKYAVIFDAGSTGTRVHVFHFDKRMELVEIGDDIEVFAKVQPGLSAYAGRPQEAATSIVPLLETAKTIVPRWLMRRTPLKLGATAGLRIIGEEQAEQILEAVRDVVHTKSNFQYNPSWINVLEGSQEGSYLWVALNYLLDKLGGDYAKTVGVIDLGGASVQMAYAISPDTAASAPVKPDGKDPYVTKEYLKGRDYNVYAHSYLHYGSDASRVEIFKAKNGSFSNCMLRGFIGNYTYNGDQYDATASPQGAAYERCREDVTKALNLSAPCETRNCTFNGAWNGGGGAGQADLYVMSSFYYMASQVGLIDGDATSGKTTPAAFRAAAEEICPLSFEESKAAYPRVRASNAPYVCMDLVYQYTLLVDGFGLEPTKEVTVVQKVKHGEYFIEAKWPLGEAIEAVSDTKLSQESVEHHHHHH

For the first assay, the system named is Neu5Ac(a2-8)Neu5Ac. The assay can be described thus: glycan array binding signal (z-score within array); higher = stronger binding. Conditions: glycan notation: IUPAC condensed, linker removed. The essentials:
(§1)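 The binding signal is a Z-score computed within each array and averaged over linkers. Arrays of the same protein sequence at different concentrations or buffers were also averaged together. Data originate from 3228 arrays in the Consortium for Functional Glycomics database, kept only where the protein sequence was available.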
Regarding Siglec-8 (Homo sapiens), Q9NYZ4, the “glycan array binding signal (z-score)” value was determined as 0.014.

Take 6RG (Lolium perenne): the “glycan array binding signal (z-score)” value was -0.273. The same measure, in the same setting: the value for CHI3L1 (Homo sapiens), P36222 was -0.091.

The next assay deals with Neu5Ac9Ac(a2-3)Gal(b1-3)GlcNAc. The assay is described as above. Conditions: glycan notation: IUPAC condensed, linker removed. An outline of the steps: as §1
For the substance Siglec-8 (Homo sapiens), Q9NYZ4, the “glycan array binding signal (z-score)” value was -0.078. In the case of MpAFP RI GFP (Marinomonas primoryensis), the “glycan array binding signal (z-score)” value was found to be 0.228. Same read-out and setting: then CHI3L1 (Homo sapiens), P36222, with -0.07.
